# Experimental data taken from PubChem BioAssay AID1159580 (chemical genetic matrix, 2015).
# “And” between values parts separate entries of the source, which are not always exact repeats. Identical values can stand only once. Screen size: about 5,500 compounds; about 2,000 (36%) were called active. About 18% were inconclusive and are not listed. The list shows a part of the results. Values without a mark were called inactive. Cut-off read from the data, not from the text of the source: active = normalized growth mostly below about 0.91 (no sharp cut-off); inconclusive = no clear call, values can overlap the other calls; inactive = mostly above about 0.92.
# Assay: chemical genetic growth profiling, strain panel (AID 1159580);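 note: tested at 20 µM; growth read once vehicle control cultures reached saturation at 30 °C; 1 = growth at the plate median or of vehicle wells; lower values mean less growth of the strain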
# Settings: S. cerevisiae deletion strains, growth OD
smiles,measurement,setting,value
CC(C)=CCCC1(C)C=Cc2c(O)c3c(c(CC=C(C)C)c2O1)OC12C(=CC4CC1C(C)(C)OC2(C/C=C(/C)C(=O)O)C4O)C3=O (stereo unspecified),normalized growth,"locus YBR021W, strain FUR4, active compounds read low",1.02
same,normalized growth,"locus YBR229C, strain ROT2, active compounds read low",0.947
same,normalized growth,"locus YCL029C, strain bik1, active compounds read low",0.946
same,normalized growth,"locus YDL035C, strain GPR1, active compounds read low",0.953
same,normalized growth,"locus YDL074C, strain BRE1, active compounds read low",1.03
same,normalized growth,"locus YDL101C, strain DUN1, active compounds read low",0.944
same,normalized growth,"locus YDL134C, strain PPH21, active compounds read low",0.949
same,normalized growth,"locus YDL185W, strain tfp1, active compounds read low",0.955
same,normalized growth,"locus YDL192W, strain arf1, active compounds read low",0.945
same,normalized growth,"locus YDR101C, strain arx1, active compounds read low",0.929
same,normalized growth,"locus YDR162C, strain NBP2, active compounds read low",0.862
same,normalized growth,"locus YDR318W, strain mcm21, active compounds read low",0.931
same,normalized growth,"locus YDR388W, active compounds read low",0.942
same,normalized growth,"locus YDR502C, strain sam2, active compounds read low",0.917 (active)
same,normalized growth,"locus YER110C, active compounds read low",0.952
same,normalized growth,"locus YER155C, strain BEM2, active compounds read low",1.01
same,normalized growth,"locus YER167W, strain BCK2, active compounds read low",0.995
same,normalized growth,"locus YGL078C, strain dbp3, active compounds read low",0.967
same,normalized growth,"locus YGL086W, strain mad1, active compounds read low",0.925 (active)
same,normalized growth,"locus YGL248W, strain PDE1, active compounds read low",0.946
same,normalized growth,"locus YGR078C, strain PAC10, active compounds read low",1.01
same,normalized growth,"locus YGR135W, strain pre9, active compounds read low",1
same,normalized growth,"locus YGR252W, strain gcn5, active compounds read low",1.06
same,normalized growth,"locus YHR030C, strain SLT2, active compounds read low",0.983 and 0.976
same,normalized growth,"locus YHR079C, strain IRE1 (second series), active compounds read low",0.944
same,normalized growth,"locus YHR079C, strain IRE1, active compounds read low",0.971
same,normalized growth,"locus YHR094C, strain hxt1, active compounds read low",0.958
same,normalized growth,"locus YHR129C, strain ARP1, active compounds read low",0.955
same,normalized growth,"locus YHR200W, strain rpn10, active compounds read low",0.938
same,normalized growth,"locus YIL066C, strain RNR3, active compounds read low",0.924
same,normalized growth,"locus YIL073C, strain SPO22, active compounds read low",1.06
same,normalized growth,"locus YIL125W, strain kgd1, active compounds read low",0.936
same,normalized growth,"locus YIR030C, strain dcg1, active compounds read low",0.966
same,normalized growth,"locus YJL095W, strain BCK1, active compounds read low",0.938 and 0.988
same,normalized growth,"locus YJL134W, strain LCB3, active compounds read low",0.976
same,normalized growth,"locus YJL168C, strain set2, active compounds read low",0.99
same,normalized growth,"locus YJL187C, strain SWE1 (second series), active compounds read low",0.929
same,normalized growth,"locus YJR043C, strain POL32, active compounds read low",0.963
same,normalized growth,"locus YJR066W, strain TOR1, active compounds read low",0.949
same,normalized growth,"locus YKL009W, strain mrt4, active compounds read low",0.953
same,normalized growth,"locus YKL068W, active compounds read low",0.98
same,normalized growth,"locus YKL085W, strain MDH1 (second series), active compounds read low",0.962
same,normalized growth,"locus YKL085W, strain MDH1, active compounds read low",0.962
same,normalized growth,"locus YKR001C, strain vps1, active compounds read low",0.849 (active)
same,normalized growth,"locus YLR039C, strain RIC1, active compounds read low",0.883
same,normalized growth,"locus YLR058C, strain SHM2, active compounds read low",0.931
same,normalized growth,"locus YLR102C, strain apc9, active compounds read low",0.966
same,normalized growth,"locus YLR113W, strain HOG1, active compounds read low",0.911
same,normalized growth,"locus YLR268W, strain sec22, active compounds read low",0.883 (active)
same,normalized growth,"locus YLR330W, strain CHS5, active compounds read low",0.991
same,normalized growth,"locus YLR371W, strain rom2, active compounds read low",0.964
same,normalized growth,"locus YLR418C, strain cdc73, active compounds read low",0.787 (active)
same,normalized growth,"locus YML016C, strain PPZ1, active compounds read low",0.963
same,normalized growth,"locus YML032C, strain rad52, active compounds read low",0.945
same,normalized growth,"locus YML124C, strain tub3, active compounds read low",0.952
same,normalized growth,"locus YMR078C, strain ctf18, active compounds read low",0.967
same,normalized growth,"locus YMR223W, strain ubp8, active compounds read low",0.956
same,normalized growth,"locus YMR263W, strain SAP30, active compounds read low",0.971
same,normalized growth,"locus YMR307W, strain GAS1, active compounds read low",1.03
same,normalized growth,"locus YNL067W, strain RPL9B, active compounds read low",0.985
same,normalized growth,"locus YNL128W, strain TEP1, active compounds read low",0.921
same,normalized growth,"locus YNL183C, strain NPR1, active compounds read low",0.917
same,normalized growth,"locus YNL233W, strain BNI4, active compounds read low",1.02
same,normalized growth,"locus YNL250W, strain rad50, active compounds read low",0.951
same,normalized growth,"locus YNL271C, strain bni1, active compounds read low",0.947
same,normalized growth,"locus YNL298W, strain CLA4, active compounds read low",0.955
same,normalized growth,"locus YNL307C, strain MCK1, active compounds read low",0.72 (active)
same,normalized growth,"locus YNL322C, strain KRE1, active compounds read low",0.986
same,normalized growth,"locus YNR052C, strain pop2, active compounds read low",0.961
same,normalized growth,"locus YOL012C, strain htz1",0.366
same,normalized growth,"locus YOL147C, strain pex11, active compounds read low",0.97
same,normalized growth,"locus YOR061W, strain CKA2, active compounds read low",0.924
same,normalized growth,"locus YOR069W, strain VPS5, active compounds read low",0.979
same,normalized growth,"locus YOR136W, strain idh2, active compounds read low",0.962
same,normalized growth,"locus YOR144C, strain elg1, active compounds read low",0.966
same,normalized growth,"locus YOR184W, strain ser1, active compounds read low",0.803 (active)
same,normalized growth,"locus YOR231W, strain MKK1, active compounds read low",0.942
same,normalized growth,"locus YOR316C, strain cot1, active compounds read low",0.956
same,normalized growth,"locus YPL055C, strain LGE1, active compounds read low",0.949
same,normalized growth,"locus YPL241C, strain CIN2, active compounds read low",0.98
same,normalized growth,"locus YPL256C, strain CLN2, active compounds read low",0.955
same,normalized growth,"locus YPR119W, strain clb2, active compounds read low",0.966
same,normalized growth,"locus YPR141C, strain kar3, active compounds read low",0.954
same,normalized growth,"locus YPR163C, strain tif3, active compounds read low",0.909 (active)
same,normalized growth,"locus YPR167C, strain met16, active compounds read low",0.984
same,normalized growth,"strain wtn01, active compounds read low",0.911
